Source: PubChem BioAssay AID1233 (SRMLSC, 2008)
Results with a measured potency or affinity are listed apart.

molecular target: HMG-CoA reductase [Enterococcus faecalis] (UniProt Q9FD70); test: class II HMG-CoA reductase inhibition potency – biochemical, Enterococcus faecalis, confirmation (AID 1233);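 also: 0% = full reaction carrier wells and 100% = background wells lacking mevalonate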; settings: purified E. faecalis HMGR, NADPH absorbance 340 nm kinetics; series mostly up to 100 µM; inhibition: at the top concentration

inhibition, inactive:
O=[N+]([O-])c1ccc(C(=Nc2cccc3ccccc23)N2CCOCC2)cc1 -4.3%, C=CCOC(=O)c1sc(NC(=O)c2ccco2)nc1C 1.77%, O=C(N/N=C/C(Cl)=C/c1ccccc1)c1cnccn1 -8.76%, CCN(CC)C(=S)NC(=O)c1cccnc1 -4.89%, CCOc1ccc(OCCCC(=O)Nc2nc3ccccc3[nH]2)cc1 -5.68%, CCSc1nnc(NC(=O)CN2C(=O)C3CC=CCC3C2=O)s1 (centres undefined) -6.44%, O=C(OCC(=O)N1CCN(C(=O)c2ccco2)CC1)c1cc(-c2ccco2)nc2ccccc12 -0.43%, Cc1cc(C)nc(NC(=O)CCCC(=O)O)c1 -1.66%, CCC1CCCCN1C(=O)CCn1ccnc1 (centres undefined) -0.41%, COC(=O)C1=C(C)Nc2c(c(=O)n(C)c(=O)n2C)C1c1cccnc1 (centres undefined) -1.92%, COc1cccc(C2NC(=O)NC(O)(C(F)(F)F)C2C(=O)c2cccnc2)c1OC (centres undefined) -8.84%, CCCCCOC(=O)Cn1c(N2CCOCC2)nc2c1c(=O)[nH]c(=O)n2C 0.09%, NC(=O)CSc1nnc(-c2ccc([N+](=O)[O-])cc2)o1 -0.33%, COc1ccc(Nc2nc3c(C)cccn3c(=O)c2C=NCc2ccccc2)cc1 -3.33%, CN(C)c1ccc(N=C/C=C2\N(C)c3ccccc3C2(C)C)cc1 1.95%, C=CCn1c(C)c(C(C)=O)c(N2CCCC2)nc1=S 0.13%, CCCCOc1ccccc1NC(=O)CC1SC(=NCC)N(CC)C1=O (centres undefined) -3.93%, O=C(COC(=O)CSc1cc(Cl)ccc1Cl)Nc1ncc(C(F)(F)F)cc1Cl -8.13%, O=C1NC(=O)/C(=C/C(=O)N2CCOCC2)S1 -3.27%
